Results published in PubChem BioAssay AID932 (The Scripps Research Institute Molecular Screening Center, 2007).
The whole screen tested about 200,000 compounds, of which about 5,100 (2.5%) were called active. Shown is part of a subset that was picked to be rich in actives. Values without a mark were called inactive.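 How the source made its calls: active means activation above the screen-wide mean activation plus 3 SD (cut at about 130% in these data); inactive means the rest.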

experiment: potentiators of IFN-gamma driven STAT1 reporter – cell-based, HTS, luciferase reporter, primary screen (AID 932); details: NIH 3T3 STAT1-luciferase reporter, luminescence, at 5.5 µM, stronger effect = higher value, 100% = IFN-gamma alone, no compound;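 further: raw ratio to IFN-gamma control signal so 100% means no change and 0% no light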

SMILES | activation (% of control)
O=C(CSCc1ccc(Cl)cc1)N1CCCCC1 | 121%
N/C(=N\OC(=O)c1cc(-c2ccccc2)nc2ccccc12)c1ccncc1 | 99.8%
Cc1nc(C)c(-c2csc(NCCc3ccccc3)n2)s1 | 102%
COc1cc(NC(=O)CSc2nnc3ccc(-c4ccncc4)nn23)cc(OC)c1 | 104%
COc1ccc(-c2cn3cccnc3n2)cc1 | 118%
CN(CC(=O)NCCc1ccccc1)S(=O)(=O)c1cnc[nH]1 | 95.9%
Cc1cc(/C=C2/C(=N)N3C(=NC2=O)SN=C3S(C)(=O)=O)c(C)n1-c1ccccc1 | 107%
O=C(CSc1nnnn1-c1ccc(O)cc1)N1N=C(c2ccc3ccccc3c2)CC1c1ccccc1 (stereo unspecified) | 110%
CC1CCCCC1NC(=O)CN1CCC(O)(c2ccc3c(c2)OCO3)CC1 (stereo unspecified) | 102%
CCN1CCN(C(=O)CCN2C(=O)c3ccccc3C2=O)CC1 | 96.8%
NS(=O)(=O)c1ccc(NC(=O)COC(=O)c2ccc(Cl)nc2)cc1 | 103%
Cc1ccccc1NC(=O)NC1(C(=O)N2CCCC2)CCCCC1 | 99%
CN(C)c1ccnc(Nc2ccc(F)cc2)c1C#N | 98.2%
Nc1ccc(-c2nnc(-c3ccc(-c4ccccc4)cc3)o2)cc1 | 139% (active)
CCCCOc1ccc(-c2nnc(-c3ccco3)o2)cc1 | 130% (active)
Cc1ccc(/C=N/NC(=O)Cn2ccc(C(F)(F)F)n2)o1 | 94.7%
Cc1ccc(SCCN2C(=O)NC(C)(C)C2=O)cc1 | 103%
O=C(Oc1cccc(N2C(=O)C3C4c5ccccc5C(c5ccccc54)C3C2=O)c1)c1ccco1 (stereo unspecified) | 102%
Cc1ccc(NC(=O)c2cccs2)cc1S(=O)(=O)N(C)C | 101%
O=C(Nc1ccccc1Cl)/C(Cl)=C(\Cl)S(=O)c1ccccc1 (stereo unspecified) | 201% (active)
CCN(CC(=O)NCc1cccs1)S(=O)(=O)c1ccc(NC(C)=O)cc1 | 104%
O=C(Cn1cc(C(F)(F)F)ccc1=O)N/N=C/c1ccc(Cl)cc1Cl | 116%
S=C(c1ccc(-c2ccccc2)o1)N1CCCCC1 | 138% (active)
COc1ccc(NC(=S)NCCNC(C)=O)cc1 | 103%
Cc1cc(C(=O)CC#N)c(C)n1-c1c(C)n(C)n(-c2ccccc2)c1=O | 102%
Cc1cc(NC(=O)CSc2nccn2-c2ccc([N+](=O)[O-])cc2)no1 | 95.1%

SMILES | activation (% of control)
COC1=CCC2([N+](=O)[O-])CN(CC(=O)O)CC1([N+](=O)[O-])C2 (stereo unspecified) | 106%
Cc1cccc(N=C2NN=C(c3c[nH]c4ccccc34)CS2)c1 | 106%
COCCOCCn1cnc2ccccc21 | 104%
COCCN(CCOC)C(=S)Nc1ccccc1Cl | 91.7%
CSCC(NS(=O)(=O)c1ccc(C)cc1)C(=O)O (stereo unspecified) | 105%
COc1cc(/C=N/N=C(\N)c2nonc2N)cc(OC)c1OC | 102%
O=c1oc2ccccc2cc1-c1csc(Nc2ccc(O)cc2)n1 | 117%
N#CC(=C1SC=CS1)c1nc(-c2ccccc2)cs1 | 133% (active)
O=C(C[n+]1ccccc1)N/N=C/c1ccc(O)cc1 | 97.6%
COCCNc1nc(N)c([N+](=O)[O-])c(NCCO)n1 | 114%
CCc1nnc(NC(=O)c2cccs2)s1 | 134% (active)
Cc1ncc(CC(=O)n2cc(C(=O)c3cc(Cl)ccc3O)cn2)s1 | 103%
O=C(NCc1ccncc1)NC12CC3CC(CC(C3)C1)C2 | 94.6%
Cc1cccc(N(CC(=O)Nc2ccc(-c3nc4ccc(C)cc4s3)cc2)S(C)(=O)=O)c1 | 142% (active)
CN1CCN(c2ccc(NC(=O)c3ccc4c(c3)[nH]c(=O)n4Cc3ccc(F)cc3)cc2)CC1 | 98.7%
CCOC(=O)c1ccc2c(c1)nc(SCC(=O)NC(C)C)n2CC | 103%
CCc1ccccc1NC(=O)CSc1nnc(-c2ccncc2)o1 | 99.3%
O=C(CCn1c(SCC(=O)c2ccccc2)nc2ccccc2c1=O)NCc1ccc(F)cc1 | 94.6%
CC(=O)c1sc(NC(=O)C2=NN(c3ccccc3)C(=O)CC2)nc1C | 98.2%
O=C1NC(c2cccc(Cl)c2)Nc2ccccc21 (stereo unspecified) | 107%
O=C(Nc1cc2ccccc2oc1=O)C1CCCCC1 | 149% (active)
O=C(COC(=O)CC1CC2CCC1C2)NC(=O)NC1CCCC1 (stereo unspecified) | 101%
O=C(Oc1cccc(NC2=NS(=O)(=O)c3ccccc32)c1)c1ccncc1 | 92.7%
COC(=O)c1ccc(NCC(=O)c2ccccc2)cc1 | 133% (active)
COC(=O)c1sc(NC(=O)c2csc3c2CCCC3)nc1C | 149% (active)
